“And” between values parts separate entries of the source, which are not always exact repeats. Equal values may be shown once. Hit rate of the full screen: of about 300,000 compounds, about 37,000 (12%) were called active. No stated cut-off is given here; in the data, active means max response mostly above about 13% (no sharp cut-off); inactive means mostly below about 14%. The entries come from a sample that favours actives as a whole.
Assay: Cycloheximide Counterscreen for Small Molecule Inhibitors of Shiga Toxin; further: read at 38.3 µM for the half of the compounds with a filed dose; 0% is about no effect
Settings: cell reporter, cycloheximide protein synthesis inhibition counterscreen; hits give high values

| SMILES | max response |
| --- | --- |
| Cc1ccccc1Nc1nc(N)nc(CSc2ccccc2)n1 | 67% (active) |
| CCn1c(SCC(=O)Nc2ccc3c(c2)OCCO3)nc2c(c1=O)SC(C)C2 (stereo not drawn) | -2.67% (inactive) |
| CC(C)C(=O)OCC(=O)Nc1ccc2c(c1)CCC2 | 2.17% (inactive) |
| Cc1ccc(CN(CC(=O)NCC2CCCO2)S(=O)(=O)c2ccc(C)cc2)cc1 (stereo not drawn) | -1.68% (inactive) |
| CCCCC(C(=O)OCC(=O)c1ccc(OC)cc1)N1C(=O)c2ccccc2C1=O (stereo not drawn) | 1.39% (inactive) |
| O=C1C=CC(=O)N1c1ccc(N2CCCCC2)cc1 | 8% (inactive) |
| NS(=O)(=O)c1ccc(Nc2nc(-c3ccccc3)cs2)cc1 | 18.5% (inactive) |
| Cc1ccc(OCC(=O)Nn2cnc3ccccc32)cc1 | 8.71% (inactive) |
| CCc1ccccc1NC(=O)CCOc1ccccc1 | 0.846% (inactive) |
| Cc1ccc(-c2cc(=O)c3ccc(Cl)cc3[nH]2)cc1 | -0.873% (inactive) and 14.9% (inactive) |
| COc1cccc(OC)c1OCCN1CCN(C(=O)c2ccco2)CC1 | -3.58% (inactive) |
| Cc1ccc(C(=O)NCCNC(=O)c2cnccn2)cc1 | -0.952% (inactive) |
| CCc1ccc2nc(N(CCCN(C)C)C(=O)c3ccc4c(c3)OCCO4)sc2c1 | 1.67% (inactive) |
| Cc1ccc(NC(=S)N(CCCN2CCCC2)Cc2cccn2Cc2ccc(Cl)cc2)cc1 | -7.32% (inactive) |
| O=C(CCl)N(Cc1cccc([N+](=O)[O-])c1)c1cccc(Cl)c1 | -0.93% (inactive) |
| COc1cccc(NC(=O)C/C(C)=N/NC(=O)C2CCCCC2)c1 | 1.09% (inactive) |
| COc1ccc(N(CC(=O)N2CCCCCC2)S(=O)(=O)c2ccccc2)cc1 | 4.89% (inactive) |
| O=C1COc2ccc(S(=O)(=O)NCCc3ccc(Cl)cc3)cc2N1 | -8.47% (inactive) |
| O=[N+]([O-])c1ccc(Oc2ccc(F)cc2Br)c2ccncc12 | -2.77% (inactive) |
| COCc1cc(=O)[nH]c(-c2ccc(C(F)(F)F)cc2)n1 | -0.991% (inactive) |
| CCOc1ccc(CC(=O)NC2CCN(Cc3ccccc3)CC2)cc1 | 4.32% (inactive) |
| O=C(/C=C/Sc1ncn[nH]1)c1ccc(Cl)cc1 | 35.4% (active) |
| O=C(NCc1ccc(F)cc1)C1CCN(C(=O)Nc2ccc(F)cc2)CC1 | -0.971% (inactive) |
| COc1ccc(OC)c(CCNC(=O)CCn2ccc3cc(S(=O)(=O)N4CCCC4)ccc32)c1 | -1.39% (inactive) |

| SMILES | max response |
| --- | --- |
| CC1CCN(S(=O)(=O)c2ccc3[nH]c(=O)ccc3c2)CC1 | 0.735% (inactive) |
| NC(=O)C1CCN(C(=O)c2ccc3c(=O)n(Cc4cccc(Br)c4)c(=S)[nH]c3c2)CC1 | -3.9% (inactive) |
| O=C(Nc1cccc(F)c1)NC1CCCCCCC1 | 52.8% (active) |
| O=C(Nc1nc2ccc([N+](=O)[O-])cc2s1)c1ccc(S(=O)(=O)N2CCCc3ccccc32)cc1 | -2.29% (inactive) |
| CC(=O)N1c2ccc(S(=O)(=O)N3CCCC(C(=O)NCc4ccc(Cl)cc4)C3)cc2CC1C (stereo not drawn) | 10.9% (inactive) |
| COc1ccc(/C=N/NC(=O)c2ccc(Cl)cc2)cc1COC(C)=O | 1.21% (inactive) |
| CC(=O)c1cc(C#N)c(N2CCCCC2)nc1C | 2.13% (inactive) |
| CSCCC(NS(=O)(=O)c1ccc(C)cc1)C(=O)N1CCCC1 (stereo not drawn) | -0.967% (inactive) |
| CCCc1nn2c(=O)cc(CSCC(=O)Nc3cccc(C)c3)nc2s1 | -2.96% (inactive) |
| Cc1ccc(-c2noc(CC(c3ccccc3)c3ccccc3)n2)cc1 | 11% (inactive) |
| CC(=O)c1sc(NC(=O)c2cccc3ccccc23)nc1C | 35.9% (active) |
| COCCn1c(SCC(=O)Nc2cc(Cl)ccc2OC)nc2c(c1=O)SC(C)C2 (stereo not drawn) | -1.62% (inactive) |
| COc1ccc(SC[C@H](Cc2ccccc2)N2CCN(CCc3ccccc3)CCC2=O)cc1 | -4.06% (inactive) |
| COc1cc(NC(=O)c2ccccc2NS(=O)(=O)c2ccc(Cl)s2)cc(OC)c1 | 7.35% (inactive) |
| CC(C)NC(=O)/C(C#N)=C\c1ccc(N(C)C)c(Br)c1 | 27.9% (active) |
| CC(c1ccco1)N(C(=O)c1ccc(S(=O)(=O)N2CCCCC2)cc1)c1ccccn1 (stereo not drawn) | 15.1% (active) |
| CCOC(=O)CSc1nc(N2CCOCC2)c2c(c1C#N)CC(C(C)C)OC2 (stereo not drawn) | -2.94% (inactive) |
| CNC(=O)c1cc2c(ccc3ccccc32)oc1=N | 18.4% (inactive) |
| CC1CCN(c2ccc([N+](=O)[O-])c(SCCO)c2)CC1 | 1.83% (inactive) |
| Nc1ccccc1SC(C[N+](=O)[O-])c1ccccc1 (stereo not drawn) | 58.7% (active) |
| COc1ccc(CC(NC(C)=O)C(=O)NC2CCN(C(=O)c3ccc(Cl)cc3)CC2)cc1 (stereo not drawn) | -8.8% (inactive) |
| CC(=O)N1CCN(CC(C)(C)NS(=O)(=O)c2ccc(C)cc2)CC1 | -1.04% (inactive) |
| C/C(N)=C(/C#N)C(=O)COC(=O)c1cc(-c2cccc(Br)c2)nc2ccccc12 | 0.776% (inactive) |
| C=CCn1c(-c2sc(-c3ccccc3)nc2C)n[nH]c1=S | 1.59% (inactive) |

| SMILES | max response |
| --- | --- |
| C/C(=N\NC(=O)c1cccnc1)c1ccc(-n2ccnc2)cc1 | -1.63% (inactive) |
| CCC1Sc2ccc(S(=O)(=O)CCC(=O)NCc3cccs3)cc2NC1=O (stereo not drawn) | 15.6% (inactive) |
| CN(CC(=O)NC1CCCCC1)S(=O)(=O)c1ccc(Br)s1 | 6.95% (inactive) |
| Cc1ccc(N2C(=O)SC(N(CC(=O)O)c3ccc(C)cc3)C2=O)cc1 (stereo not drawn) | 5.36% (inactive) |
| O=S(=O)(NC1CC1)c1ccc(Cl)cc1 | -3.78% (inactive) |
| COc1ccc(SCc2noc(C(=O)NCC3CCCO3)c2C(=O)O)cc1 (stereo not drawn) | -3.22% (inactive) |
| COc1cccc(NCCC(=O)c2cccc([N+](=O)[O-])c2)c1 | 34.7% (active) |
| CC(NC(=O)Cn1cc(C(F)(F)F)cc(Cl)c1=O)c1ccccc1 (stereo not drawn) | 11.8% (inactive) |
| O=c1nc(N/N=C/c2ccco2)cn[nH]1 | 35.1% (active) |
| Cc1cccc(N2C(=O)C3C(c4ccccc4)OC4(C(=O)c5ccccc5C4=O)C3C2=O)c1 (stereo not drawn) | 7.54% (inactive) |
| CCCN1Cc2cccc(C(=O)Nc3ccc(S(=O)(=O)N4CCCCCC4)cc3)c2C1=O | -1.84% (inactive) |
| COc1cccc(-n2nc(C(=O)N3CCN(Cc4ccccc4)CC3)c3ccccc3c2=O)c1 | 1.57% (inactive) |
| CCn1nnnc1SCC(=O)Nc1ccc(N(C)C)cc1 | 25.2% (active) |
| O=C1CCC(=O)N(O)CCCCCNC(=O)CCC(=O)N(O)CCCCCNC(=O)CCC(=O)N(O)CCCCCN1 | -3.2% (inactive) |
| Cc1ccc2c(c1)N(CC(=O)N1CCC(C)CC1)C(=O)c1cccnc1O2 | -1.05% (inactive) |
| O=C1/C(=C/c2ccc(F)cc2)SC(=S)N1CCCC(=O)N1CCCCC1CCO (stereo not drawn) | 0.37% (inactive) |
| Cc1cc(C)nc(-n2ncc3c2CC(c2ccc(C(C)C)cc2)CC3=O)n1 (stereo not drawn) | 3.79% (inactive) |
| Cc1ccc(-c2nc(-c3ccncc3)no2)c(C)c1 | 43.8% (active) |
| O=C(NCc1cccnc1)c1ccccc1NC(=O)c1c(F)cccc1F | 7.34% (inactive) |
| COc1ccc(CCNC2=C(Cl)C(=O)N(Cc3ccccc3)C2=O)cc1OC | 5.5% (inactive) |
| Nc1ccc(Oc2ccc(Cl)cc2)cc1 | 10.9% (inactive) |
| CCOC(=O)c1c(N=CN(C)C)c(C#N)c2n1CCCC2 | -4.22% (inactive) |
| Cc1ccc(S(=O)(=O)NCC2CCC(C(=O)N3CCOCC3)CC2)cc1 (stereo not drawn) | 3.28% (inactive) |
| Cc1ccccc1N1CCN(S(=O)(=O)c2ccc3ccccc3c2)CC1 | -1.83% (inactive) |

| SMILES | max response |
| --- | --- |
| C=CCn1c2ccccc2c2nnc(SCc3[nH]c(=O)[nH]c3C(=O)CCCCC(=O)OCC)nc21 | 2.1% (inactive) |
| COc1ccc(CNC(=O)C(NS(=O)(=O)c2cccc3nsnc23)C(C)C)cc1 (stereo not drawn) | 2.57% (inactive) |
| CCn1c(CSCc2c(Cl)cccc2Cl)n[nH]c1=S | 7.21% (inactive) |
| CCOc1cc(NC(=S)NCCCOC)c(OCC)cc1NC(=O)c1ccco1 | 2.79% (inactive) |
| O=C(Nc1cccc(S(=O)(=O)Nc2ccc(Cl)cc2)c1)c1ccc2c(c1)OCCO2 | 12.5% (active) |
| Cc1ccc(S(=O)(=O)N2CC(C)N(S(C)(=O)=O)C2)cc1 (stereo not drawn) | -4.88% (inactive) |
| CCCCSc1nnc(-c2ccc(C)cc2)o1 | 40.6% (active) |
| O=C(c1n[nH]c2c1CCC2)N1CCCC(Nc2cccc(F)c2)C1 (stereo not drawn) | 10.7% (inactive) |
| CC(C)(C)c1ccc(C(=O)CSc2ncn[nH]2)cc1 | 37.3% (active) |
| N#Cc1c(NC(=O)C2CC(Cl)=CCC2C(=O)O)sc2c1CCCCC2 (stereo not drawn) | -1.59% (inactive) |
| O=C(NN1C(=O)C2C(C1=O)C1C=CC2C12CC2)c1ccccc1Cl (stereo not drawn) | 0.62% (inactive) |
| COC(=O)c1ccc(CSc2nc3cc(Cl)ccc3o2)cc1 | -2.59% (inactive) |
| CCN1C(=O)/C(=C2\SC(N3CCCCC3)=NC2=O)c2ccccc21 | 18.4% (active) |
| COc1cccc(OCCOc2cccc(/C=N/n3cnnc3)c2)c1 | 42.6% (active) |
| Cc1cccc(OCC(O)CN2CCN(CCN3C(=O)c4cccc5cccc(c45)C3=O)CC2)c1C (stereo not drawn) | -8.1% (inactive) |
| CC(C)=C1SC(N2CCN(c3cccc(C)c3)CC2)=NC1=O | -1.33% (inactive) |
| CCOC(=O)CSc1nnc(-c2cccc(Br)c2)o1 | -2.27% (inactive) |
| CC(C)c1ccc(NC(=O)Cn2ncc3ccccc32)cc1 | 29% (active) |
| O=C(CC1NCCNC1=O)Nc1ccc(Oc2ccccc2)cc1 (stereo not drawn) | 30% (active) |
| O=C(Cc1ccc(S(=O)(=O)N2CCOCC2)s1)NCCC(c1ccccc1)c1ccccc1 | -2.5% (inactive) |
| COc1cc(CNCc2ccc(OC)c3ccccc23)cc(OC)c1OC | -1.1% (inactive) |
